Experimental data reported in PubChem BioAssay (NCI).
“And” between values parts separate entries of the source, which are not always exact repeats. Identical values can stand only once. This is part of a sample that, as a whole, favours compounds with a hit. Of some 79,000 tested, about 15% had one in any assay. A structure can be active in one record and inactive in another. The source made the active and inactive calls. Cut-off read from the data, not from the text of the source: active = growth inhibition above about 70%; inactive = the rest.

Assay: NCI Yeast Anticancer Drug Screen. Data for the mec2-1 strain (AID 157)
Conditions: S. cerevisiae mec2-1 strain, at 50.0 µM, stronger effect = higher value
Procedure, shortened: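 Using mec2-1 yeast: add compound, measure growth, express inhibition versus vehicle-treated cultures.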

| SMILES | growth inhibition |
| --- | --- |
| O=C(c1ccc(Br)cc1)C1C(c2ccccc2)N1C1CCCCC1 (centres undefined) | 96.6% (active) |
| Cc1cccc2cc3ccccc3c[n+]12 | 84% (active) |
| Cc1ccc(P(=O)(c2ccc(C)cc2)c2ccc(C)cc2)cc1.Cc1ccc(P(=O)(c2ccc(C)cc2)c2ccc(C)cc2)cc1.[Cl][Sn]([Cl])([Cl])[Cl] | 0.85% (inactive) |
| c1ccc(P(CCP(c2ccccc2)c2ccccc2)CCP(c2ccccc2)c2ccccc2)cc1 | 93% (active) |
| O=[N+]([O-])c1cc2c([N+](=O)[O-])cccc2o1 | 99.7% (active) |
| O=C1CCC[N]1[Hg][N]1CCCC1=O | 94.6% (active) |
| Oc1c(Cl)c(Cl)c(Cl)c(Cl)c1Cl.[Cu+2] | 89.8% (active) |
| ClCCN(CCCl)c1ccc(C=NCCCCN=Cc2ccc(N(CCCl)CCCl)cc2)cc1 | 47% (inactive) |
| CC(C(=O)C1CCCCC1)[n+]1ccccc1 (centres undefined) | 1.3% (inactive) |
| CN(C)CC1CCCCC1=O (centres undefined) | 56.2% (inactive) and -13.8% (inactive) and -15.9% (inactive) |
| CSc1nncc(=O)[nH]1.[Hg] | 99.5% (active) |
| CNC(=O)N1CN(c2ccccc2)C2(CCN(CCCC(=O)c3ccc(F)cc3)CC2)C1=O | 37.9% (inactive) |
| O=C(OCc1ccccc1)C(C(Cl)c1ccccc1)N(Cc1ccccc1)Cc1ccccc1 (centres undefined) | 81.2% (active) |
| O=C1C=C(Cl)C(=O)C=C1Cl | 99.5% (active) |
| CC(=O)[O][Hg][c]1ccccc1N | 93.8% (active) |
| CCOP(=O)(Cc1cccc2ccccc12)OCC | -7.95% (inactive) |
| Nc1c(Cl)cccc1C(=O)O | 26.8% (inactive) |
| CC(=O)O[C@H]1CC[C@H]2[C@@H]3CCC4=CC(=O)CC[C@@H]4[C@H]3CC[C@]12C | 93.5% (active) |
| C1CC[N-]CC1.CC(=N\O)/C(C)=N/O.CC(=N\O)/C(C)=N/O.OC1[CH-]CCCC1.[Co+2] | -1.95% (inactive) |
| c1ccc(C(C(=Nc2ccc(Cc3ccc(N=C(C(c4ccccc4)c4ccccc4)N4CC4)cc3)cc2)N2CC2)c2ccccc2)cc1 | 92.5% (active) |

| SMILES | growth inhibition |
| --- | --- |
| CCN(Cc1ccccc1)CC(O)c1ccc(Cl)c(Cl)c1 (centres undefined) | -12.7% (inactive) |
| CC(=O)OC1C(O)C(C)OC(OC2C(OC(=O)C3CCC4C(C3)OC3(CC(OC(=O)/C=C/c5ccccc5)C(C)CO3)C43CO3)OC(C)C(O)C2OC(C)=O)C1O (centres undefined) | 92.7% (active) |
| CCCCC(CC)CNP(=S)(NCC(CC)CCCC)NCC(CC)CCCC (centres undefined) | 9.55% (inactive) |
| Oc1c(-c2ccccc2)cc(-[n+]2c(-c3ccccc3)cc(-c3ccccc3)cc2-c2ccccc2)cc1-c1ccccc1 | 92.7% (active) |
| Cc1ccc([C@H]2N[C@@H]2c2ccccn2)cc1 | 7% (inactive) |
| CC[CH2][Sn]([CH2]CC)([CH2]CC)[CH2]CCBr | 99.7% (active) |
| O=[N+]([O-])c1cc(S(=O)(=O)F)ccc1S | 77.5% (active) |
| CCCCN(CCCC)CCc1ccc(OC(=O)c2ccc(N)cc2)cc1 | 70.7% (active) |
| Cc1ccc(C(=O)OC(C(=O)O)C(OC(=O)c2ccc(C)cc2)C(=O)O)cc1 (centres undefined) (tested in a mixture with another compound) | 9% (inactive) and 93.7% (active) |
| N#C[S-].[Ce+3].c1ccc(-c2ccccn2)nc1.c1ccc(-c2ccccn2)nc1.c1ccc(-c2ccccn2)nc1 | 94% (active) |
| Nc1nc(N)c(-c2ccc(Cl)c(Cl)c2)c(CCc2ccc(CNC(=O)c3ccc(S(=O)(=O)F)cc3)cc2)n1 | 96.5% (active) |
| CC1C2C=CC1C(c1c3ccc(=O)c(O)c-3oc3c(O)c(O)ccc13)C2C(=O)O (centres undefined) | 47.8% (inactive) |
| O=C(O)CN(CCN(CC(=O)O)CC(=O)O)CC(=O)O | 42.2% (inactive) and 20% (inactive) and 30.6% (inactive) |
| O=S(=O)(F)c1ccc(Cl)cc1C[P+](c1ccccc1)(c1ccccc1)c1ccccc1 | 19.9% (inactive) |
| Oc1ccc2ccccc2c1O | 50.9% (inactive) |
| COC1=[C]([Hg][Br])C(OC)OC1OC (centres undefined) | 99.5% (active) |
| Nc1nc(CCl)cs1 | -24.7% (inactive) and -9.55% (inactive) |
| CCC(C)N1CN(c2ccccc2)C2(CCN(CCCC3(c4ccc(F)cc4)OCCO3)CC2)C1=O (centres undefined) | 5.3% (inactive) |
| COc1ccc(NP(=S)(Nc2ccc(OC)cc2)c2ccccc2)cc1 | 58.1% (inactive) |
